# CRFBP-R2 agonist: CRF-BP/CRF-R2 complex agonism. 0.46% of 350,000 active. HEK293 CRF-R2/CRF-BP, calcium dye fluorescence (FLIPR); percent of saturating CRF peptide response. activation, % at 13.2 µM;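 active means activation of at least 50%, plus an integration ratio under a set limit after plate pattern correction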;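 further: plate controls were neutral control wells without compound for no effect and CRF at EC100 for full effect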
# ANO1 activ: mouse TMEM16A channel activation, primary screen | 0.3% of 340,000 active | HEK293 TMEM16A/YFP-H148Q/I152L, iodide quench fluorescence; stronger effect = lower value | AID 623877 | B-score at 10 µM | Q8BHY3;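 active means fluorescence-ratio B-score plate-corrected deviation score at least 3 library SD below zero, with starting fluorescence score within 5 deviations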;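 further: channel opened by trigger with iodide after compound preincubation; score built on the fluorescence ratio of max minus min over baseline; more negative score means more quench and so TMEM16A activation or potentiation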
# Target sequence (Q8BHY3 whole entry, looked up): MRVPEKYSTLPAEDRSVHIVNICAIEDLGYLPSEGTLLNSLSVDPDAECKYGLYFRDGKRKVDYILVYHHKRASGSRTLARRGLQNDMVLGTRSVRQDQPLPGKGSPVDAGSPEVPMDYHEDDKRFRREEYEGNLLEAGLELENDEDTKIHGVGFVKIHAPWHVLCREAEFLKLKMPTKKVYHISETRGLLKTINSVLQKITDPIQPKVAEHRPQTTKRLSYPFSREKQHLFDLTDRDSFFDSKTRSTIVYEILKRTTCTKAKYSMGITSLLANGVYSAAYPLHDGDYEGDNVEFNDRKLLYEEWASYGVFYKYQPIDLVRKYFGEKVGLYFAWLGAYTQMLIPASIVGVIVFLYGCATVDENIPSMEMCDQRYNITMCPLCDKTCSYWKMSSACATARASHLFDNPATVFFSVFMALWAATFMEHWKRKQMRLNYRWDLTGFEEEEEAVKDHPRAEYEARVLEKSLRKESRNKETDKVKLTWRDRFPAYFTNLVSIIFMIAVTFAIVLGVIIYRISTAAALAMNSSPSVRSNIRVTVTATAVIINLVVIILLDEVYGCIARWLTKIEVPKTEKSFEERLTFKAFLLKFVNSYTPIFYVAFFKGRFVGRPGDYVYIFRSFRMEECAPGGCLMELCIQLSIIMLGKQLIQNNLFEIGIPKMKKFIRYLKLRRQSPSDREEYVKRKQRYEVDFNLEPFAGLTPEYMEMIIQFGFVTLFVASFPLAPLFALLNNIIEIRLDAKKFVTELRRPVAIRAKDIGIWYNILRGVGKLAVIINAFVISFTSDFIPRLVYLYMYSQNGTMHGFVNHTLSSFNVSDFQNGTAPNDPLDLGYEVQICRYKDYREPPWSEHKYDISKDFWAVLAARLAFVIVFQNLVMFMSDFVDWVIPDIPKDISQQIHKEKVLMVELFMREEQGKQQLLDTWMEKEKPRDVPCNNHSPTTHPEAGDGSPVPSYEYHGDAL
# ANO1 block: inhibitors of mouse TMEM16A calcium-activated chloride channel | HEK293 TMEM16A/YFP iodide influx fluorescence, ionomycin | normalized B-score (activity score, 25-100; higher = stronger inhibition) at 10 µM | 1.2% of 310,000 active | AID 588511;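 active means ratio plate-corrected score three or more library SD toward inhibition, starting fluorescence score within five deviations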;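 further: score derived from kinetic fluorescence span divided by baseline fluorescence per well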
# NR3A LBD binder: NR3A (human) ligand-binding domain modulation; NR3A LBD differential scanning fluorimetry, Tm shift; 0% = protein alone, 100% = glycine-bound protein; Tm shift relative to glycine control, % at 25 µM; 2.5% of 340,000 active; AID 1259313;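 active means melting temperature shift of at least 10% of the positive control shift, at one fixed dose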
# CRFR2-BP antag: antagonists of CRF-binding protein/CRF-R2 receptor complex; 0.59% of 350,000 active; inhibition, % at 11.8 µM; HEK293 CRF-R2/CRF-BP, CRF-induced calcium fluorescence;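 active means inhibition of the ligand-induced calcium signal above about 50% at the single tested concentration, limit read from the data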
# MPTP block: inhibitors of mitochondrial permeability transition pore; isolated mouse mitochondria, Ca2+ swelling absorbance, 30 min; inhibition, % at 10 µM; 1.4% of 360,000 active;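 active means inhibition of 50% or more, scaled per plate between neutral and stimulator controls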;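 further: 0% = DMSO wells given calcium and 100% = 1 mM EGTA wells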
# Active calls of the source: *; i = inactive; x = no result shown. The list is not random: actives were taken first. Their share in the collection is about 5.1%.
SMILES,CRFBP-R2 agonist,ANO1 activ,ANO1 block,NR3A LBD binder,CRFR2-BP antag,MPTP block
Cc1ccccc1NC(=S)NCc1ccc(F)cc1,-1,i,i,-1,10,0
CNc1nc(-c2cccc(C(=O)N(C)C)c2)cn2ccnc12,x,x,x,x,x,0
C/C(=N\Nc1ccc(C(=O)c2c(C)cc3ccccn23)cc1[N+](=O)[O-])c1ccc(O)cc1,-2,i,i,6,2,22
CN(C)C(=O)CCCCCCCCC(=O)N(C)C,-1,i,i,1,-4,1
CCCCN(C(=O)CSc1ncn[nH]1)c1c(N)n(Cc2ccccc2)c(=O)[nH]c1=O,-1,i,x,4,70*,0
FC(F)(F)Oc1ccccc1C(c1nnnn1C1CCCC1)N1CCN(C/C=C/c2ccccc2)CC1 (stereo unspecified),x,x,x,x,x,2
O=C(O)c1[nH]c2ccccc2c1NS(=O)(=O)c1ccc(F)cc1,0,-49*,i,0,-3,0
O=C(COc1cccc2ccccc12)Nc1ccc(Cl)cc1C(=O)O,-1,i,100*,2,24,38
NNc1nc(C(F)(F)F)nc2ccccc12,0,i,i,2,-12,0
COc1ccccc1NC(=O)C(C)OC(=O)C1CC(=O)N(Cc2ccco2)C1 (stereo unspecified),1,x,x,x,4,-1
CCN1/C(=C\C=C2\C(=O)N(C)C(=S)N2C)Sc2ccccc21,4,i,i,-1,-29,33
Cc1ccccc1-c1csc(C(O)(c2ccccc2)C(F)(F)F)n1 (stereo unspecified),x,x,x,x,x,1
Cc1cccc(S(=O)(=O)Nc2cc(Cl)ccc2N2CCOCC2)c1,2,i,x,2,-5,0
CCOc1ccc(NC(=O)c2cc3cc4ccc(OC)cc4nc3o2)cc1,2,i,i,13*,10,1
COc1ccc(C(=O)NC(=S)Nc2cccc(NC(=O)c3ccco3)c2)cc1[N+](=O)[O-],-1,i,i,12*,-12,2
O=C(Cc1ccccc1)Nc1scc(-c2ccccc2)c1C(=O)N1CCOCC1,-1,i,i,0,2,-1
Cn1c(SCc2cccnc2)nc2c(c1=O)SCC2,0,i,i,1,3,0
CCCC(=O)Nc1ccc(Nc2ccccc2)cc1,-2,i,i,10*,8,0
O=C(/C=C/[C@H]1O[C@@H](n2ccc(=O)[nH]c2=O)[C@H](O)[C@@H]1O)NCCN1CCCCC1,x,x,x,x,x,-1
COc1ccccc1N1C(=O)C(Cl)=C(Nc2ccccc2O)C1=O,84*,i,x,-4,-124,6
CC(=O)Nc1ccc(NC(=O)c2c(C)noc2C)cc1,0,i,i,-1,-4,-1
C[C@H](NC(=O)c1nc[nH]c1C(=O)N1CCN(c2ccccc2)CC1)c1ccccc1,-2,i,x,2,-6,0
Cc1[nH]n(-c2ccc([N+](=O)[O-])cc2)c(=O)c1C=NCC1CCCO1 (stereo unspecified),0,i,i,-2,46,-2
C/C(=N/Nc1ccc(C(=O)c2c(C)cc3ccccn23)cc1[N+](=O)[O-])c1ccc(O)cc1,-4,i,x,11*,16,5
O=c1[nH]c(=S)[nH]c2nc(-c3ccccc3)cnc12,-1,i,i,0,-3,0
SMILES,CRFBP-R2 agonist,ANO1 activ,ANO1 block,NR3A LBD binder,CRFR2-BP antag,MPTP block
CCSc1nc2c(c(=O)[nH]c(=O)n2C)n1CC(O)COc1ccccc1C (stereo unspecified),1,-4.6*,i,2,-4,3
CC(C)(C)c1cc(NCCCn2ccnc2)n2ncc(-c3ccc(Cl)cc3)c2n1,-1,i,i,20*,-47,3
CC(O)[C@H]1CNCCN1CCc1cccc(F)c1 (stereo partly specified),-1,-15*,i,2,0,0
COc1ccccc1NS(=O)(=O)c1cc(N)ccc1N1CCCCC1,4,i,i,33*,-16,-1
CCOc1ccc(N2C(=O)Nc3ccc(Br)cc3C2(O)C(=O)NC(C)C)cc1 (stereo unspecified),1,i,i,12*,3,0
O=C(Nc1cccc(S(=O)(=O)Nc2ccccc2F)c1)c1ccco1,-2,i,x,1,7,1
O=C(Nc1ccccc1)OCc1cnc(Cl)s1,1,i,i,0,-8,2
O=C(O)c1cccc2cccc(-c3c4ccc(=O)c(O)c-4oc4c(O)c(O)ccc34)c12,-3,i,x,-10,51*,3
N#Cc1c(NC(=O)c2nc3ncccn3n2)sc2c1CCCCC2,-1,i,i,18*,8,1
COc1ccc(Cl)cc1C(=O)Nc1ccc(NC(=O)c2ccco2)cc1,0,i,i,17*,3,1
Cc1ccccc1S(=O)(=O)N1C[C@H]2CON(C)[C@H]2C[C@H]1c1cccc(-c2ccc(C#N)cc2)c1,1,x,x,1,24,2
CCN(CC(=O)Nc1ccc(NC(C)=O)cc1)C(=O)c1cc([N+](=O)[O-])ccc1Sc1ccc(Cl)cc1,0,i,x,-1,-4,1
CSc1nc(/C=C2\C=Nc3ccccc32)c(O)n1C,-8,i,i,0,17,-1
Nc1cccc(N2C(=O)c3cccc4c(N)ccc(c34)C2=O)c1,162*,i,i,10*,-120,-1
O=C(N/N=C/c1ccccc1O)c1ccncc1,10,i,i,21*,-8,-3
COc1cc(/C=C2/SC(=O)NC2=O)ccc1OC(=O)c1ccco1,-2,i,i,-5,15,0
CCOC(=O)CNC(=O)c1sc(NC(=O)/C=C/c2ccccc2)nc1C,5,i,i,-1,-3,0
COC(=O)c1sccc1NC(=O)c1cccnc1,2,i,i,669*,13,0
COc1ccc(C(O)c2nc(-c3cccc(F)c3)cs2)cc1 (stereo unspecified),x,x,x,x,x,1
Oc1ccc(/C=C/c2ccc3ccccc3n2)cc1,-1,i,i,19*,0,2
Cc1cccc[n+]1CC(=O)/C=C1\N(C)c2ccccc2C1(C)C,1,i,i,0,6,1
CCC(CC)c1nn2c(N)c(/C=C3\C=Nc4ccccc43)c(=O)nc2s1,0,i,i,11*,-22,12
O=C(NCc1cccnc1)c1cc(-c2ccccc2)on1,-2,i,i,11*,-22,0

# Compound activity (PubChem)
